In the library only some 3.5% were active in any assay of this set; here they are far more common.
ERa SRC1 pot: ER-alpha (human) coactivator binding potentiation. P03372. TR-FRET ERalpha-LBD/SRC-Cy5 coactivator binding, 2 h; 100 = basal binding, no effect. coactivator binding (% of control), % at 25.6 µM. 86,000 tested, 1.3% active; in the data active means activity above about 200%;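 further: binding measured in presence of low estradiol as agonist stimulus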
ERa coact inh: blocks coactivator binding to human estrogen receptor alpha; TR-FRET ER-alpha LBD / SRC-1 peptide, estradiol-bound; inhibition, % at 25.6 µM; 86,000 tested, 1.7% active; AID 629; in the data active means inhibition above about 50%
CD11b adhes inh: inhibitors of human CD11b/CD18 binding to fibrinogen | P05107+P11215 | K562 CD11b/CD18 adhesion to fibrinogen, ATPlite luminescence; Mn2+ added to activate the integrin | inhibition, % at 10 µM | 93,000 tested, 0.54% active | AID 1497;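 active means primary inhibition of 50% or more at 10 µM, then 40% or more on retest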
FAK inh: FAK (human) kinase inhibition; biochemical FAK kinase activity assay; Q05397; AID 727; 97,000 tested, 0.84% active; inhibition, %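 (tested at 7 µM)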; in the data active means inhibition above about 19%
ERb coact inh: blocks coactivator binding to human estrogen receptor beta. 86,000 tested, 1.3% active. TR-FRET ER-beta LBD / SRC1-Cy5 peptide binding; receptor agonist-loaded with 1 µM estradiol. Q92731. AID 633. inhibition, % at 25.6 µM;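 active means compounds whose percent inhibition of the receptor-coactivator binding signal exceeds about 50% in the single-dose screen, limit read from the data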
Target sequence (Q92731 whole entry, looked up, the tested form may be a part): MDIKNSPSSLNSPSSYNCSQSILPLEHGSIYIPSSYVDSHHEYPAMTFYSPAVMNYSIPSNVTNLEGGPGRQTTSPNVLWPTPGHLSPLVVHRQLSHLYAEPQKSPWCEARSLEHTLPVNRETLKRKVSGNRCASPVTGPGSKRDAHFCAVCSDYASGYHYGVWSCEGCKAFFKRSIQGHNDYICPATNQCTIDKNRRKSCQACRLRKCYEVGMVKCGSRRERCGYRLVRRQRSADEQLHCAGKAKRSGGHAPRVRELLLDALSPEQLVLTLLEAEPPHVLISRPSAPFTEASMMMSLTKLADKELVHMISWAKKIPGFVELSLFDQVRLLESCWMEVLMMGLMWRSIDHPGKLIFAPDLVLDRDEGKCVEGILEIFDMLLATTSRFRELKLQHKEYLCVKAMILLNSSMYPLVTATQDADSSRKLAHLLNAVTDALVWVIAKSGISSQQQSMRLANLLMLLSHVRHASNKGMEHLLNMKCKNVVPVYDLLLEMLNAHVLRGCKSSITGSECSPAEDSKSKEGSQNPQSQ
Mac1 fbg enh: increases human CD11b/CD18 adhesion to fibrinogen; P05107+P11215; K562 CD11b/CD18 adhesion to fibrinogen, ATPlite luminescence; activation, % at 10 µM; 93,000 tested, 0.07% active;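 active means 10 µM primary screen giving 50% or more activity, confirmed by 40% or more on retest at that dose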
Of the large screens only hits and unclear results are named; the others gave an inactive call; [ ] = remark or other dose.

CCc1nnc(NC(=O)CSc2nnc(-c3ccccc3NC(=O)c3ccccc3)o2)s1	ERa SRC1 pot 285[fluorescence artefact?]
O=c1cc(N2CCN(c3ccccc3)CC2)[nH]c(=O)n1Cc1ccc(F)cc1	none
C=CCOc1c(Br)cc(CNc2ccc(NC(=O)C(C)C)cc2)cc1OCC	none (no result: ERa SRC1 pot, ERa coact inh, FAK inh, ERb coact inh)
Cc1ccc(S(=O)(=O)c2c(N)n(Cc3ccco3)c3nc4ccccc4nc23)cc1	none
Cc1c(NS(=O)(=O)c2ccc3c(c2)OCCO3)cccc1-c1nc2cccnc2s1	ERa SRC1 pot 243.9[fluorescence artefact?]
Cc1ccc(S(=O)(=O)N2CCN(C3CCC(c4ccccc4)CC3)CC2)cc1 (stereo not given)	none (no result: ERa SRC1 pot, ERa coact inh, ERb coact inh)
CN(C)S(=O)(=O)N(CC(=O)N(Cc1ccccc1)Cc1ccccc1)c1ccccc1	ERa coact inh 55
CCCCNC(=O)c1ccc2nc(-c3ccco3)c(-c3ccco3)nc2c1	none (no result: ERa SRC1 pot, ERa coact inh, FAK inh, ERb coact inh)
CCOC(=O)Cn1cnc2sc3c(c2c1=O)CCC3	ERa coact inh 63.5[fluorescence artefact?], ERb coact inh 70.0
COc1ccc(C(=O)CSc2nnc(-c3ccccc3)o2)cc1	none
CCC(C)c1ccc2oc(-c3ccc(NC(=O)Cn4cnc5c(=O)n(C)c(=O)n(C)c54)cc3)nc2c1 (stereo not given)	ERa coact inh 72[fluorescence artefact?]
Cc1cc(NC(=O)c2ccc(S(=O)(=O)N(C)C)cc2)n(-c2ccccn2)n1	none (no result: ERa SRC1 pot, ERa coact inh, CD11b adhes inh, ERb coact inh, Mac1 fbg enh)
COc1ccc(NC(=O)c2ocnc2C)cc1OC	none
COc1cccc(C(=O)Nc2cccc(C(=O)N3CCOCC3)c2)c1	none
Cc1cccc(NC(=O)C2CCN(c3nc(C)cc(C)n3)CC2)c1	ERb coact inh 55[fluorescence artefact?] (no result: FAK inh)
Cc1cccc(C(=O)Nc2cccc(C(=O)N3CCOCC3)c2)c1	ERa SRC1 pot 238.6
CCc1cc2ccc(OC)cc2nc1SCC(=O)Nc1cc(C)on1	ERa SRC1 pot 204.9
CCCN1CCN(C(=O)c2cc3c(s2)-c2ccccc2S(=O)(=O)C3)CC1	none (no result: ERa SRC1 pot, ERa coact inh, ERb coact inh)
O=C(Cn1c(NCCCO)nc2ccccc21)c1cccc(Br)c1	none
Cn1c(=O)c2ncn(CC(=O)Nc3ccc4oc(-c5cccc6ccccc56)nc4c3)c2n(C)c1=O	ERa coact inh 75[fluorescence artefact?] (no result: CD11b adhes inh, Mac1 fbg enh)
O=C(CSc1nc(-c2ccc(F)cc2)cs1)NC(=O)NCc1ccco1	ERa coact inh 53
O=S(=O)(Nc1ccc(N2CCOCC2)cc1)c1cccs1	ERa coact inh 97[fluorescence artefact?], ERb coact inh 76[fluorescence artefact?]
Cc1ccc(C(=O)O)cc1-c1ccc(/C=C2/NC(=O)N(c3ccccc3)C2=O)o1	ERa coact inh 79.6[fluorescence artefact?], ERb coact inh 81.0[fluorescence artefact?]
COc1ccc(N2CC(C(=O)O)CC2=O)cc1 (stereo not given)	ERb coact inh 70.6 (no result: CD11b adhes inh, Mac1 fbg enh)
Cc1c(Br)ccc(NC(=O)CCN2C(=O)C3C4CCC(C4)C3C2=O)c1C (stereo not given)	none (no result: ERa SRC1 pot, ERa coact inh, ERb coact inh)
COC(=O)c1ccc(CSc2ncnc3ccccc23)o1	none
COc1ccc(OC)c(CCNC(=O)Cn2sc3nc(C)cc(C)c3c2=O)c1	CD11b adhes inh 52
CCOc1c(C(N)=O)c(-c2ccccc2)c2c(=O)[nH]c3ccccc3n12	ERa coact inh 81.5[fluorescence artefact?], ERb coact inh 60.8
CCCC(=O)O[C@H]1C[C@@H](C)N(C(=O)c2ccccc2)c2ccc(C)cc21	none
Cc1cc2nc(-c3ccc(SCC(=O)N4CCc5ccccc54)nc3)[nH]c2cc1C	none (no result: ERa SRC1 pot, ERa coact inh, CD11b adhes inh, ERb coact inh, Mac1 fbg enh)
O=C(O)c1ccc(COc2ccc3ccccc3c2/C=C2/NC(=O)N(c3ccccc3)C2=O)cc1	none (no result: ERa SRC1 pot, ERa coact inh, ERb coact inh)
COc1ccc(-c2nnc(SCC(=O)N3CCCC3)o2)cc1OC	none (no result: CD11b adhes inh, Mac1 fbg enh)
FC(F)Sc1ccc(NC(=S)NCC2CCCCC2)cc1	CD11b adhes inh 92
O=S(=O)(Nc1cccnc1Cl)c1ccc2c(c1)OCCO2	none (no result: CD11b adhes inh, Mac1 fbg enh)
N#Cc1c(C(F)(F)F)cc(-c2ccccc2)nc1SCc1nc(N)nc(N2CCOCC2)n1	ERa SRC1 pot 362[fluorescence artefact?], ERa coact inh 62 (no result: FAK inh)
Cc1nn(-c2ccccc2)c2sc(C(=O)n3cccn3)cc12	none (no result: FAK inh)
CN1C(=O)NC(c2ccccc2)C2=C1CN(Cc1ccccc1)C2=O (stereo not given)	none (no result: CD11b adhes inh, Mac1 fbg enh)
O=C(NCCc1cccs1)C1CC(c2ccc([N+](=O)[O-])cc2)=NO1 (stereo not given)	none (no result: ERa SRC1 pot, ERa coact inh, ERb coact inh)
O=C1C2CC=CCC2C(=O)N1CC(=O)N(Cc1ccccc1)C1CCS(=O)(=O)C1 (stereo not given)	none (no result: FAK inh)
